Test results as given in PubChem BioAssay AID588397 (National Center for Advancing Translational Sciences (NCATS), 2011).
“And” between values parts separate entries of the source, which are not always exact repeats. Equal entries are not always repeated. The campaign covered roughly 1,300 compounds. About 1,000 (77%) were called active. Not shown: some 7% with an inconclusive outcome. The call rests on the fitted dose curve; in most records, active means well fitted inhibition curve with a large enough effect; inconclusive means small, poorly fitted or top-dose-only effect; inactive means no such curve, though single readings can be large or run the other way. So high a share suggests a set chosen from earlier hits. The list shows a part of the results.

assay: qHTS of small molecules that selectively kill Giardia lamblia: Hit Validation.;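 further: viability measured as ATP content by luminescence so killing lowers signal; nearly all actives have a fitted effect of over 65% in size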; details: Giardia lamblia trophozoite viability, dose-response; series mostly up to 38.3 µM
Method in brief: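 Luminescent ATP signal served as the viability read-out, measured 15-30 min after adding ATP detection reagent to trophozoites that had been incubated with compounds for 48 hrs at 37 deg C anaerobically at 100 cells/well.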
Potency means the concentration at half of the fitted maximal effect.

Structure (SMILES) | Potency
O=C(CN1CCN(c2ccccc2)CC1)Nc1scc2c1c(=O)oc1ccccc12 | inactive
CN1N/C(=C\c2ccccc2)N=C2C(=O)N(C)C(=O)N=C21 | 0.259 µM (active)
CC(=O)OCCSc1c(-c2ccccc2)c2cc(Cl)ccc2[nH]c1=O | inactive
CCCn1c(C)cc(C(=O)COc2ccc(C)nc2[N+](=O)[O-])c1C | 1.03 µM (active)
CCOc1ccccc1C(=O)Nc1ccc2nc(N3CCN(c4ncccn4)CC3)cc(C)c2c1 | 3.26 µM (active)
O=C(Nc1ccc(-c2nc3ncccc3o2)cc1)c1ccc([N+](=O)[O-])o1 | 1.3 µM (active)
COCCn1c(C)cc(/C=C2/SC(=O)N(C(C)C(=O)OC)C2=O)c1C (stereo not drawn) | 5.79 µM (active)
O=C(COc1cccnc1[N+](=O)[O-])Nc1c(Cl)cccc1Cl | 3.26 µM (active)
COC(=O)Nc1nc2ccc(SC(C)C)cc2[nH]1 | 0.365 µM (active)
CCCn1c(NC(=O)c2ccc([N+](=O)[O-])o2)nc2ccccc21 | 1.3 µM (active)
O=C(c1ccc(CSc2nc3ccncc3[nH]2)cc1)N1CCCCCC1 | 1.16 µM (active)
CC1(C)[N+]([O-])=C2C(=[N+]([O-])C1(C)C)c1ccccc1/C2=N\O | 1.63 µM (active)
COc1ccc(NC(=O)CCCn2nc(C)c3c(C)n(-c4ccccc4)nc3c2=O)cc1OC | inactive
Cc1ccccc1OCC(=O)N/N=C/c1ccc([N+](=O)[O-])o1 | 0.516 µM (active)
O=C(Nc1cc(S(=O)(=O)N2CCOCC2)ccc1N1CCOCC1)c1ccc([N+](=O)[O-])s1 | 4.1 µM (active)
Cc1cc(C(=O)COc2cccnc2[N+](=O)[O-])c(C)n1Cc1cccs1 | 1.03 µM (active)
COc1nn(C(C)C(=O)N2N=C(C(F)F)CC2(O)C(F)F)cc1[N+](=O)[O-] (stereo not drawn) | 0.46 µM (active)
CC1CCc2c(sc(NC(=O)Cn3cnc([N+](=O)[O-])n3)c2C(N)=O)C1 (stereo not drawn) | 18.3 µM (active)
Cc1ccc(-c2[nH][nH]c(=O)c(=O)c2N=Nc2ccccc2)cc1 | 1.3 µM (active)
Cc1nc2c(o1)C(=O)c1ccccc1C2=Nc1ccccc1 | 6.5 µM (active)
CCS(=O)(=O)CCn1c([N+](=O)[O-])cnc1C | 0.918 µM (active)
C[C@@H]1CC=C[C@H]2[C@H]1C(=O)N(Cc1ccccc1)[C@H]2c1ccc2ccccc2c1/C=C/c1ccccc1 | inactive
COc1cc2c(cc1OC)CN(Cc1cc(=O)oc3c(C)c(C)ccc13)CC2 | inactive
COc1cc(CNc2nnnn2C)cc(OC)c1OC | inactive

Structure (SMILES) | Potency
Cc1cnc([N+](=O)[O-])n1CCOC(=O)NC(=O)c1ccc(F)cc1 | 1.16 µM (active)
c1ccc(CCNc2ncnc3nc[nH]c23)cc1 | inactive
CN(C)S(=O)(=O)c1cccc(C(=O)NCCNC(=O)c2cccc(S(=O)(=O)N(C)C)c2)c1 | inactive
Cc1c(Nc2nc3ccccc3n3cnnc23)cccc1[N+](=O)[O-] | 9.18 µM (active)
CCn1cnc2c([N+](=O)[O-])c(NS(=O)(=O)c3ccc(C)cc3)ccc21 | 0.206 µM (active)
Cc1[nH]n(C2=NCCS2)c(=O)c1N=Nc1cccc(C(F)(F)F)c1 | 6.5 µM (active)
COc1ccccc1NS(=O)(=O)c1cccc(C(=O)N/N=C/c2ccc([N+](=O)[O-])o2)c1 | 4.1 µM (active)
O=c1c([N+](=O)[O-])cc(C(F)(F)F)cn1Cc1cccc(Cl)c1 | 2.31 µM (active)
O=[N+]([O-])c1nn(-c2ccc3c(c2)OCCO3)n(O)c1=NC1CCCCC1 | 3.26 µM (active)
O=C(COc1cccnc1[N+](=O)[O-])Nc1cc(Cl)ccc1Cl | 4.6 µM (active)
Cc1ccc(C)c(-c2nnc(NC(=O)c3ccc([N+](=O)[O-])o3)o2)c1 | 0.516 µM (active)
Cc1ncc([N+](=O)[O-])n1CCO | 4.1 µM (active) and 4.6 µM (active)
COc1ccc(CNC(=O)COc2cccnc2[N+](=O)[O-])cc1OC | 11.6 µM (active)
CCOC(=O)C1CCN(c2c([N+](=O)[O-])c(C(Cl)Cl)nn2-c2ccccc2)CC1 | 2.9 µM (active)
Cc1ccc(CC(=O)Nc2ncc([N+](=O)[O-])s2)cc1 | 0.13 µM (active)
COc1ccc(OCc2nnc3n2N=C(c2ccc(OC)cc2)CS3)cc1 | inactive
CCCCNC(=O)/C(=C\c1ccc([N+](=O)[O-])o1)NC(=O)c1ccccc1 | 1.03 µM (active)
Cc1cc2ncn(/N=C/c3ccc([N+](=O)[O-])s3)c2cc1C | 1.3 µM (active)
CN(C(=O)c1ccc(N2CCCCC2)c([N+](=O)[O-])c1)C1CCS(=O)(=O)C1 (stereo not drawn) | 4.1 µM (active)
CN(C)CCCn1cnc2c(c1=N)C(c1ccccc1)c1ccc3ccccc3c1O2 (stereo not drawn) | 20.5 µM (active)
CCN(CC)CCOC(=O)c1ccc(N/C=C(/C#N)c2nc(-c3ccc4c(c3)OCO4)cs2)cc1 | 2.05 µM (active)
COc1ccc(Cn2cnc([N+](=O)[O-])c2)cc1[N+](=O)[O-] | 3.26 µM (active)
O=C(NCc1ccc(Cl)cc1)C1CCC(CNS(=O)(=O)c2ccccc2)CC1 (stereo not drawn) | inactive
O=[N+]([O-])c1ccc(N2CCN(Cc3ccc([N+](=O)[O-])o3)CC2)cc1 | 0.516 µM (active)

Structure (SMILES) | Potency
Cc1ccc(NC(=O)CN2C(=O)S/C(=C/c3ccc(O)c([N+](=O)[O-])c3)C2=O)cc1C | 1.3 µM (active)
Cc1c(Br)c([N+](=O)[O-])nn1C(C)C(=O)Nc1ccc2c(c1)OCO2 (stereo not drawn) | 1.16 µM (active)
S=c1[nH]nc2ccccn12 | inactive
CSC1SCC2C(=O)N(C)C(C(C)C)C(=O)OCC(NC(=O)c3cnc4ccccc4n3)C(=O)NC(C)C(=O)N(C)C1C(=O)N(C)C(C(C)C)C(=O)OCC(NC(=O)c1cnc3ccccc3n1)C(=O)NC(C)C(=O)N2C (stereo not drawn) | 0.206 µM (active)
CCc1nc2cc([N+](=O)[O-])c([N+](=O)[O-])cc2[nH]1 | 6.5 µM (active)
Fc1ccc(CN2CC[C@H]3C=CCc4cccc(c43)C2)cc1 | inactive
Cc1cccc(NC(=O)c2ccc([N+](=O)[O-])s2)n1 | 3.65 µM (active)
CC(=O)c1c(C)n([O-])c2ccccc2[n+]1=O | 0.65 µM (active)
O=C1c2ccccc2C(=O)c2c1ccc1c(=O)n(C3CCCCC3)[nH]c21 | 2.31 µM (active)
NC(=O)c1oc2ccccc2c1NC(=O)c1ccc([N+](=O)[O-])o1 | 0.65 µM (active)
CCn1nc(-c2ccc(C)cc2)nc2c(=O)n(C)c(=O)nc1-2 | 0.206 µM (active)
COc1ccccc1NC(=O)COc1cccnc1[N+](=O)[O-] | 6.5 µM (active)
O=C(c1ccc([N+](=O)[O-])o1)N1CCCCCC1 | 3.65 µM (active)
O=C(NCCO)c1ccc2c3n(nc2c1)-c1ccccc1CO3 | 3.26 µM (active)
O=C(NC(=S)Nc1ccc(CN2CCOCC2)cc1)c1ccc([N+](=O)[O-])cc1Cl | 4.1 µM (active)
O=C(COc1cccnc1[N+](=O)[O-])N1CCc2ccccc21 | 4.1 µM (active)
Cc1ccc(S(=O)(=O)CC(=O)Nc2ncc([N+](=O)[O-])s2)cc1 | 0.579 µM (active)
O=[N+]([O-])c1ccc(/C=N/NC(=S)Nc2ccc(Cl)cc2Cl)s1 | 3.65 µM (active)
COc1ccc(NC(=O)c2ccc([N+](=O)[O-])cc2[N+](=O)[O-])c(OC)c1 | 10.3 µM (active)
COc1ccc(OC)c(CCNC(=O)CSc2ccsc2[N+](=O)[O-])c1 | 0.729 µM (active)
CC(=O)NC(Cc1ccc(F)cc1)C(=O)NC1CCN(c2ncccc2[N+](=O)[O-])CC1 (stereo not drawn) | 1.83 µM (active)
O=[N+]([O-])c1c(C(Cl)Cl)nn(-c2ccccc2)c1N1CCOCC1 | 1.83 µM (active)
O=C(NCCc1ccccc1)c1ccc(CS(=O)(=O)c2ccc(Cl)cc2)o1 | inactive
CC(=O)N1CCc2c(sc(NC(=O)c3ccc([N+](=O)[O-])o3)c2C#N)C1 | 1.16 µM (active)

Structure (SMILES) | Potency
COC(=O)c1sc(NC(=O)c2ccc([N+](=O)[O-])o2)c(C#N)c1C | 0.29 µM (active)
O=[N+]([O-])c1ccccc1S(=O)(=O)Oc1ccccc1/C=N/n1cnnc1 | 2.05 µM (active)
O=C(N/N=C/c1ccc([N+](=O)[O-])o1)c1cc2c(ccc3ccccc32)o1 | 0.729 µM (active)
Cc1ccccc1C(=O)N1CCN(c2ccc(NC(=O)c3ccc([N+](=O)[O-])o3)cc2)CC1 | 0.818 µM (active)
CCN(CC)/[N+]([O-])=N/Oc1ccc([N+](=O)[O-])cc1[N+](=O)[O-] | 4.1 µM (active)
O=[N+]([O-])c1cccc(S(=O)(=O)c2ccc(NCCOCCO)c([N+](=O)[O-])c2)c1 | 1.63 µM (active)
O=C(Nc1ccccc1N1CCOCC1)c1ccc([N+](=O)[O-])s1 | 2.05 µM (active)
CC[C@]1(C(=O)OC)[C@H]2C(=O)N(C)C(=O)[C@H]2[C@H]2CN(C)C(=NC)N21 | inactive
O=C1S/C(=C\c2ccc(O)c([N+](=O)[O-])c2)C(=O)N1Cc1cccc([N+](=O)[O-])c1 | 0.818 µM (active)
O=C(NCC1CCN(Cc2ccccc2F)CC1)Nc1ccccc1F | inactive
COC(=O)c1ccc(Cn2cc(C(F)(F)F)cc([N+](=O)[O-])c2=O)cc1 | 4.1 µM (active)
CC1(C(=O)N/N=C/c2ccc([N+](=O)[O-])o2)CC1(Br)Br (stereo not drawn) | 0.65 µM (active)
Cc1ccc(OCC(=O)c2cc(C)n(Cc3ccco3)c2C)c([N+](=O)[O-])n1 | 1.16 µM (active)
CCCSc1nc2c(cnn2-c2ccc(C)c(C)c2)c(=O)[nH]1 | inactive
O=[N+]([O-])c1cn(-c2nc(-c3ccco3)cc(C(F)(F)F)n2)cn1 | 2.59 µM (active)
O=C(O)CCCCCNS(=O)(=O)c1cccc2c1C(=O)c1ccccc1C2=O | 3.65 µM (active)
CSc1cccc(NS(=O)(=O)c2cn(C)cn2)c1 | inactive
CC1CS(=O)(=O)CCN1N=Cc1ccc([N+](=O)[O-])o1 (stereo not drawn) | 0.365 µM (active)
CN(C)CCCN=c1cc(-c2ccccc2)oc2ccc(Cl)cc12 | 0.579 µM (active)
Cn1nc(N)c2c(-c3ccc(Cl)cc3)c(C#N)c(N)nc21 | 2.9 µM (active)
O=C(Nc1ccc(N2CCOCC2)cc1)c1ccc([N+](=O)[O-])o1 | 0.579 µM (active)
